Each structure is given as a SMILES string. ± gives the standard deviation.

These results are taken from the supplement of paper PMC10646978.

Holding throughout (conditions): modulator concentration 10 µM
Test [1] has as its system RAW-Dual (murine macrophage reporter line). Briefly: NF-kB reporter (SEAP) activity fold change vs agonist alone; higher = enhanced NF-kB activity. The procedure, abridged:
(§1)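 RAW-Dual murine macrophage reporter cells were plated at 50 000 per well in 384-well plates, pin-transferred compound to 10 μM final, and pre-incubated for 1 hour at 37 °C before a PRR agonist was added and the cells incubated overnight. NF-κB activity was read from supernatant SEAP with QUANTI-Blue at 620 nm absorbance, and IRF activity from Lucia luciferase with QUANTI-Luc by luminescence. Each signal was expressed as fold change by dividing by the mean agonist-only control on the same plate. Two replicate plates were averaged, with errors obtained by propagation.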

Test [2] has the same test system. In words: IRF reporter (Lucia luciferase) activity fold change vs agonist alone; higher = enhanced IRF activity. Summed up:
as §1

The test system is the same in test [3]. In words: viability score (confluency relative to resting cells, overnight) (fraction); higher = more viable, active = viable (0.7 or more). Summed up:
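RAW-Dual macrophages in 384-well plates were incubated overnight with compound, final concentration 10 μM. Confluency images from IncuCyte were processed in IncuCyte software into two masks covering all imaged wells. The viability score is each well's confluency relative to resting cells, and a compound met the cutoff when both masks exceeded 70% of resting cells.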

Where [4] appears, read: agonist: CpG ODN 1826 0.5 ug/mL.

As to `Cc1cnc2c(c1SCC(=O)N1CCc3ccccc31)c(=O)n(C)c(=O)n2C`, the NF-kB reporter in test [1] (setting [4]) amounted to 1.01 ± 0.057; in test [1] (agonist: LPS 0.1 ug/mL), 1.22 ± 0.18; in test [1] (agonist: MPLA […]) it was 0.916 ± 0.069. Further, the IRF reporter amounted to 1.01 ± 0.051 in test [2] (agonist: 3'3'-cGAMP 10 ug/mL), 1.17 ± 0.15 in test [2] (agonist: LPS 0.1 ug/mL) and 1.14 ± 0.25 in test [2] (agonist: MPLA […]). The viability score in test [3] is 1.01 (active).
In the case of `CS(=O)(=O)N1C2CCC1CC(NC(=O)NC1CCCC1)C2` (configuration not stated), the NF-kB reporter in test [1] (setting [4]) amounted to 1.01 ± 0.11; in test [1] (agonist: LPS 0.1 ug/mL), 1.03 ± 0.12; in test [1] (agonist: MPLA […]), 0.88 ± 0.059. Further, the IRF reporter in test [2] (agonist: 3'3'-cGAMP 10 ug/mL) turned out to be 0.98 ± 0.093; in test [2] (agonist: LPS 0.1 ug/mL) it was 1.21 ± 0.14; in test [2] (agonist: MPLA […]) it was 1.2 ± 0.26. Further, the viability score in test [3] was 1.01 (active).
Turning to `OC1(c2ccc(Cl)c(C(F)(F)F)c2)CCN(CCCC(c2ccc(F)cc2)c2ccc(F)cc2)CC1`, the NF-kB reporter in test [1] (setting [4]) was 0.101 ± 0.0057; in test [1] (agonist: LPS 0.1 ug/mL), 0.173 ± 0.12; in test [1] (agonist: MPLA […]), 0.103 ± 0.0063. In addition, the IRF reporter in test [2] (agonist: 3'3'-cGAMP 10 ug/mL) is 0.0719 ± 0.0038; in test [2] (agonist: LPS 0.1 ug/mL) it was 0.145 ± 0.11; in test [2] (agonist: MPLA […]) it was 0.0408 ± 0.004. Moreover, the viability score in test [3] is 0.0235 (inactive).
In the case of `CN1CCC2(CC1)NC(=O)N(CC(=O)N1CCc3ccccc31)C2=O`, the NF-kB reporter in test [1] (setting [4]) is 0.927 ± 0.094; in test [1] (agonist: LPS 0.1 ug/mL), 1.14 ± 0.096; in test [1] (agonist: MPLA […]), 0.942 ± 0.11. Besides, the figures for the IRF reporter in test [2] (agonist: 3'3'-cGAMP 10 ug/mL), in test [2] (agonist: LPS 0.1 ug/mL) and in test [2] (agonist: MPLA […]) were 1.01 ± 0.063, 1.18 ± 0.14 and 1.2 ± 0.1, respectively. Besides, the viability score in test [3] is 1.02 (active).
Turning to `CC(C)(C)NCC(O)COc1cccc2c1C[C@H](O)[C@H](O)C2` (some centres not stated), the NF-kB reporter in test [1] (setting [4]) was found to be 1.03 ± 0.091; in test [1] (agonist: LPS 0.1 ug/mL), 0.97 ± 0.051; in test [1] (agonist: MPLA […]), 0.971 ± 0.034. For the same compound, the results for the IRF reporter in test [2] (agonist: 3'3'-cGAMP 10 ug/mL), in test [2] (agonist: LPS 0.1 ug/mL) and in test [2] (agonist: MPLA […]) were 0.892 ± 0.05, 0.976 ± 0.032 and 0.961 ± 0.11, respectively. Moreover, the viability score in test [3] was 0.981 (active).
On to `Nc1ncn(C2O[C@H](CO)[C@@H](O)[C@H]2O)c(=O)n1` (some centres not stated) [Prestw-866], for which the values for the NF-kB reporter in test [1] (setting [4]), in test [1] (agonist: LPS 0.1 ug/mL) and in test [1] (agonist: MPLA […]) were 2.01 ± 0.35, 1.24 ± 0.18 and 4.32 ± 0.33, respectively. Besides, the results for the IRF reporter in test [2] (agonist: 3'3'-cGAMP 10 ug/mL), in test [2] (agonist: LPS 0.1 ug/mL) and in test [2] (agonist: MPLA […]) were 0.508 ± 0.033, 0.622 ± 0.14 and 0.747 ± 0.1, respectively. Moreover, the viability score in test [3] is 0.806 (active).
As to `CCN(CC)CCNC(=O)c1c(C)[nH]c(/C=C2\C(=O)Nc3ccc(F)cc32)c1C.O=C(O)C[C@H](O)C(=O)O`, the NF-kB reporter turned out to be 0.186 ± 0.011 in test [1] (setting [4]), 0.791 ± 0.11 in test [1] (agonist: LPS 0.1 ug/mL) and 0.636 ± 0.061 in test [1] (agonist: MPLA […]). Further, the IRF reporter in test [2] (agonist: 3'3'-cGAMP 10 ug/mL) was determined as 0.0261 ± 0.0039; in test [2] (agonist: LPS 0.1 ug/mL) it was 0.048 ± 0.0053; in test [2] (agonist: MPLA […]), 0.0544 ± 0.016. For the same compound, in test [3], the viability score is 0.117 (inactive).
On to `COc1ccc(C2Sc3ccccc3N(CCN(C)C)C(=O)C2OC(C)=O)cc1.Cl` (configuration not stated), for which the NF-kB reporter in test [1] (setting [4]) is 1.01 ± 0.29; in test [1] (agonist: LPS 0.1 ug/mL), 1 ± 0.05; in test [1] (agonist: MPLA […]), 1.08 ± 0.092. Further, the IRF reporter in test [2] (agonist: 3'3'-cGAMP 10 ug/mL) is 0.966 ± 0.033; in test [2] (agonist: LPS 0.1 ug/mL), 1.15 ± 0.15; in test [2] (agonist: MPLA […]), 1.2 ± 0.12. For the same compound, in test [3], the viability score was 0.992 (active).
Regarding `Cc1cc(C)n(-c2ccc(=O)n(CCNS(=O)(=O)c3ccccc3F)n2)n1`, the results for the NF-kB reporter in test [1] (setting [4]), in test [1] (agonist: LPS 0.1 ug/mL) and in test [1] (agonist: MPLA […]) were 1.08 ± 0.09, 1.08 ± 0.086 and 0.937 ± 0.049, respectively. For the same compound, the figures for the IRF reporter in test [2] (agonist: 3'3'-cGAMP 10 ug/mL), in test [2] (agonist: LPS 0.1 ug/mL) and in test [2] (agonist: MPLA […]) were 1.01 ± 0.059, 1.2 ± 0.081 and 1.13 ± 0.11, respectively. Further, the viability score in test [3] was 1 (active).
In the case of `COc1ccccc1N1CCN(CCCNc2cc(=O)n(C)c(=O)n2C)CC1.Cl`, the NF-kB reporter in test [1] (setting [4]) was 1.2 ± 0.3; in test [1] (agonist: LPS 0.1 ug/mL) it was 1.08 ± 0.34; in test [1] (agonist: MPLA […]), 0.954 ± 0.085. The results for the IRF reporter in test [2] (agonist: 3'3'-cGAMP 10 ug/mL), in test [2] (agonist: LPS 0.1 ug/mL) and in test [2] (agonist: MPLA […]) were 0.959 ± 0.029, 1.21 ± 0.4 and 1.12 ± 0.092, respectively. Moreover, the viability score in test [3] is 0.996 (active).
For `CCOC(=O)C1=C(C)N(c2ccc(OC)cc2)C(=O)C1=Cc1ccc(C(=O)O)cc1`, the NF-kB reporter in test [1] (setting [4]) amounted to 0.751 ± 0.13; in test [1] (agonist: LPS 0.1 ug/mL), 1.12 ± 0.087; in test [1] (agonist: MPLA […]) it was 0.984 ± 0.076. Further, the IRF reporter was 0.642 ± 0.022 in test [2] (agonist: 3'3'-cGAMP 10 ug/mL), 1.32 ± 0.16 in test [2] (agonist: LPS 0.1 ug/mL) and 1.39 ± 0.15 in test [2] (agonist: MPLA […]). In test [3], the viability score was 0.997 (active).
As for `Cc1ccc(S(=O)(=O)CCSc2cccc(C(=O)Nc3ccccc3)c2)cc1`, the NF-kB reporter worked out at 0.992 ± 0.068 in test [1] (setting [4]), 1.03 ± 0.087 in test [1] (agonist: LPS 0.1 ug/mL) and 0.909 ± 0.1 in test [1] (agonist: MPLA […]). The IRF reporter in test [2] (agonist: 3'3'-cGAMP 10 ug/mL) was determined as 0.808 ± 0.03; in test [2] (agonist: LPS 0.1 ug/mL), 1.26 ± 0.13; in test [2] (agonist: MPLA […]) it was 1.08 ± 0.098. The viability score in test [3] was 1 (active).
As for `O=C(Nc1cccc(C(F)(F)F)c1)Nc1cnn(CC2COc3ccccc3O2)c1` (configuration not stated), the results for the NF-kB reporter in test [1] (setting [4]), in test [1] (agonist: LPS 0.1 ug/mL) and in test [1] (agonist: MPLA […]) were 0.717 ± 0.05, 0.934 ± 0.078 and 1.1 ± 0.059, respectively. Moreover, the figures for the IRF reporter in test [2] (agonist: 3'3'-cGAMP 10 ug/mL), in test [2] (agonist: LPS 0.1 ug/mL) and in test [2] (agonist: MPLA […]) were 0.913 ± 0.051, 1.08 ± 0.12 and 1.78 ± 0.45, respectively. In addition, the viability score in test [3] is 0.841 (active).
As to `CC(=O)c1c(C)c2cnc(Nc3ccc(N4CCNCC4)cn3)nc2n(C2CCCC2)c1=O.Cl`, the values for the NF-kB reporter in test [1] (setting [4]), in test [1] (agonist: LPS 0.1 ug/mL) and in test [1] (agonist: MPLA […]) were 1.27 ± 0.47, 1.14 ± 0.064 and 1.22 ± 0.1, respectively. The IRF reporter in test [2] (agonist: 3'3'-cGAMP 10 ug/mL) came out at 0.363 ± 0.014; in test [2] (agonist: LPS 0.1 ug/mL), 0.898 ± 0.16; in test [2] (agonist: MPLA […]), 0.966 ± 0.16. For the same compound, the viability score in test [3] is 0.982 (active).
As for `COc1cc(C(=O)O)ccc1NC(=O)[C@@H]1N[C@@H](CC(C)(C)C)[C@](C#N)(c2ccc(Cl)cc2F)[C@H]1c1cccc(Cl)c1F`, the NF-kB reporter was determined as 0.35 ± 0.03 in test [1] (setting [4]), 0.513 ± 0.052 in test [1] (agonist: LPS 0.1 ug/mL) and 0.679 ± 0.058 in test [1] (agonist: MPLA […]). Besides, the IRF reporter in test [2] (agonist: 3'3'-cGAMP 10 ug/mL) stood at 0.608 ± 0.053; in test [2] (agonist: LPS 0.1 ug/mL), 1.02 ± 0.21; in test [2] (agonist: MPLA […]), 0.952 ± 0.34. Besides, the viability score in test [3] is 0.122 (inactive).
Take `CCCCCOC(=O)CSc1nnc(-c2ccc(Cl)cc2Cl)o1`: the NF-kB reporter in test [1] (setting [4]) was 0.957 ± 0.076; in test [1] (agonist: LPS 0.1 ug/mL) it was 0.981 ± 0.083; in test [1] (agonist: MPLA […]), 0.99 ± 0.048. For the same compound, the results for the IRF reporter in test [2] (agonist: 3'3'-cGAMP 10 ug/mL), in test [2] (agonist: LPS 0.1 ug/mL) and in test [2] (agonist: MPLA […]) were 1.07 ± 0.23, 1.04 ± 0.051 and 1.02 ± 0.14, respectively. Further, the viability score in test [3] is 1 (active).
